Screens (PubChem BioAssay)
A selection: hits, their analogues and other compounds. The true share with any hit is near 7.6%.
p53 reactivator = re-activators of mutant p53. H1299 p53-A138V BP100-luciferase reporter, luminescence, 24 h. Potency, µM (titrated, usually from 92.2 µM), actives largely listed as activators. 320,000 compounds, 0.063% hits; further: nearly all actives have a fitted effect of over 45% in size
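H1299 (p53-null), stable ts p53-A138V + BP100-Luc; 1000 cells/well, Opti-MEM/10% FBS; cpd 4 pt, 1:5; 24 h, 37 deg C, 5% CO2; detection reagent 10 min RT; luminescence.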
RORg inh = inhibitors of mouse ROR gamma transcriptional activity. P51450. Drosophila S2 Gal4-RORgamma UAS-luciferase reporter, 20 h. Potency, µM (doses to about 53.6 µM), hits mostly inhibitors. 310,000 compounds, 5.4% hits. AID 2551; further: nearly all actives have a fitted effect of over 60% in size
Target sequence (P51450 whole entry, looked up, the tested form may be a part): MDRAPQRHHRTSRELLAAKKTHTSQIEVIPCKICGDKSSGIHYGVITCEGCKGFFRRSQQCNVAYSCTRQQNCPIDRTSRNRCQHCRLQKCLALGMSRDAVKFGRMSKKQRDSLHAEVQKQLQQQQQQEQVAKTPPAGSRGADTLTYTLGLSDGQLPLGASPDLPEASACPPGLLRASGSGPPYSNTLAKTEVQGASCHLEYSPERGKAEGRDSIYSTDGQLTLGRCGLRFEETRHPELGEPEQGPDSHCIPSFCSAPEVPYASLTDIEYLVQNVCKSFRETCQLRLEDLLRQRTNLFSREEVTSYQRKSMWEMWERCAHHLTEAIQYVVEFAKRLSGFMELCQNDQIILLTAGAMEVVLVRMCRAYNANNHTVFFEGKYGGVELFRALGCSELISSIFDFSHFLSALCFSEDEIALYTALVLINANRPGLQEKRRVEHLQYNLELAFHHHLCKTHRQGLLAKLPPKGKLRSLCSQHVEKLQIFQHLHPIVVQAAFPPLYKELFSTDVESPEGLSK
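A Gal4/UAS one-hybrid system in insect cells: metallothionein-promoter Gal4–ROR gamma fusion plus Photinus luciferase reporter. Copper sulfate 700 uM final, 20 hr ambient incubation, luminescent detection after 10 min with reagent.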
Gal4-VP16 FLuc = inhibits Gal4-VP16 luciferase reporter, ROR gamma counter-screen; Drosophila S2 Gal4-VP16 UAS-luciferase, luminescence, 20 h; 310,000 compounds, 3.5% hits; Potency, µM (top dose mostly 53.6 µM), most hits filed as inhibitors;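 further: Gal4-VP16 expression switched on by copper sulfate through the metallothionein promoter; nearly all actives have a fitted effect of over 50% in size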
Giardia killer = Giardia lamblia killing. Giardia lamblia trophozoite viability. activity change, % at 7.66 µM, hits read low. 340,000 compounds, 0.15% hits. AID 540267; in the data active means activity change below about -80%; inconclusive means between about -30% and that limit;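 further: parasites exposed to compound for two days anaerobically before the ATP read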
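Giardia trophozoites, 100 cells per well, were exposed to compounds for 48 hrs at 37 deg C under anaerobic conditions; viability was then read as ATP content by bioluminescence after 15-30 min at room temperature.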
ELG1 repair inh = blocks ELG1-dependent DNA repair in HEK293T cells; Potency, µM (highest dose often 46.1 µM), hits mostly inhibitors; HEK293T ELG1-luciferase reporter, luminescence, 16 h; DNA damage induced by 5-fluorouridine; 330,000 compounds, 2.3% hits; further: nearly all actives have a fitted effect of over 55% in size
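5-Fluorouridine DNA damage + compound/DMSO, 2,000 cells/well, 16 h, 37 °C/5% CO2. ONE-Glo, 30 min RT, luminescence. Readout = decrease in reporter signal.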
BRCA1 expr up = activators of BRCA1 expression; MCF7-BRCA1-FFLuc reporter, luminescence, 48 h; response scale: scaled: vehicle 0%, 10 µM genistein 100%; Potency, µM (doses to about 46.1 µM), most hits filed as activators; 380,000 compounds, 1.1% hits; AID 624202; further: nearly all actives have a fitted effect of over 80% in size
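Luminescence from a BRCA1-driven firefly luciferase in MCF7 cells was the read-out, taken 15 min after substrate addition following 48 h compound exposure at 37 °C. Data were normalized to a 10 microM genistein control and DMSO vehicle.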
Numbers stand for hits; i = inactive; ? = inconclusive; nt = no result given; [ ] = dose if it differs, or a comment. Unless noted, the call rests on the fitted dose curve; in most records, active means well fitted curve in the direction sought with a large enough effect; inconclusive means small, poorly fitted or top-dose-only effect, or another doubt; inactive means no such curve, though single readings can be large; an effect the other way counts as inactive or inconclusive.

SMILES | p53 reactivator | RORg inh | Gal4-VP16 FLuc | Giardia killer | ELG1 repair inh | BRCA1 expr up
COCCn1c(=NC(=O)c2sc3ccccc3c2Cl)sc2cc(S(N)(=O)=O)ccc21 | i | i | ? | i | ? | i
Cn1cc(Br)c(-c2cccc(N3C(=O)CCCC3=O)c2)n1 | i | i | i | i | i | ?
CN(Cc1ccccc1)C(=O)COc1cc(=O)n(C)c2ccccc12 | i | i | i | i | ? | i
CCCCN(C)C(=O)Cn1cnc2sc(C)c(S(=O)(=O)N3CCN(c4ccccc4OC)CC3)c2c1=O | i | i | i | i | 5.2µM | i
Cc1ccc(-c2cn(-c3ccccc3)c(SCC(=O)NC3CCS(=O)(=O)C3)n2)cc1C (stereo not given) | ? | 13µM | ? | i | ? | i
O=C(Nc1cccc(Br)c1)c1ccc(Cl)c(S(=O)(=O)N2CCOCC2)c1 | i | i | i | i | 16µM | i
Cc1cc(NC(=O)c2ccccc2NS(=O)(=O)c2c(C)c(C)cc(C)c2C)no1 | i | i | i | i | i | i
Cc1cc(OCC(=O)N(Cc2ccco2)C2CCS(=O)(=O)C2)ccc1Cl (stereo not given) | i | i | i | i | i | i
CCOc1c(Br)cc(/C=N\NC(=O)c2ccccc2)cc1OC | i | i | ? | i | ? | i
COc1ccc(C2(c3ccc(O)cc3O)CC(c3ccccc3Cl)NC(=S)N2)cc1 (stereo not given) | i | i | i | i | i | i
c1cc2c3c(cccc3c1)C(N1CCCCCC1)=N2 | i | 7.9µM | ? | i | i | i
Cc1noc(C)c1NC(=O)N(C)C[C@@H]1Oc2c(NC(=O)NC(C)C)cccc2C(=O)N([C@@H](C)CO)C[C@@H]1C | i | nt | nt | i | i | i
O=C(c1ccc(-c2ccccc2Cl)o1)N1CCC1 | i | nt | nt | i | ? | 2.8µM
COc1ccc(/C=N/Nc2ncccc2[N+](=O)[O-])c(OC)c1 | ? | ? | ? | i | ? | 14.1µM
C/C(CCC12CC3CC(CC(C3)C1)C2)=N\NC(N)=S | i | 1.3µM | 4.5µM | i | ? | i
Cc1cccc(NC(=S)NCc2ccccc2)c1C | i | 4µM | 5.6µM | i | i | i
CCOc1ccccc1NC(=S)N1CCCCCC1 | i | 14.1µM | ? | i | i | i
Cc1ccn2c(-c3csc(NCc4ccco4)n3)c(C)nc2c1 | i | 12.6µM | ? | ? | ? | i
CCC(NS(=O)(=O)c1ccc(C)cc1)C(=O)Nc1ccc(NC(C)=O)cc1 (stereo not given) | i | i | i | i | i | i
COc1ccc(/C=N/NC(=S)Nc2ccccc2)cc1 | i | i | ? | i | ? | i
CC(C)C(=O)N1CCN(c2ccc(NC(=O)c3ccc([N+](=O)[O-])o3)cc2Cl)CC1 | i | ? | i[10 µM] | -88 | i | i
OC1(c2ccc(OC(F)F)cc2)CSC(=Nc2cccnc2)N1Cc1ccco1 (stereo not given) | i | ? | ? | i | 18µM | i
COc1ccc(C(=O)N[C@H](C(=O)Nc2nc3ccccc3[nH]2)C(C)C)cc1 | ? | i | i | i | ? | i
O=C(NCc1ccc(F)cc1)c1c2c(nc3ccccc13)CCC2 | i | i | i | i | ? | 14µM
CC(C)(C)C(=O)NC(=S)NNC(=O)c1ccncc1 | i | ? | i[10 µM] | i | i | i
SMILES | p53 reactivator | RORg inh | Gal4-VP16 FLuc | Giardia killer | ELG1 repair inh | BRCA1 expr up
CCOC(=O)c1c(NC(=O)CNCCOC)sc2c1CCCC2 | i | 1.26µM | 1.58µM | i | i | i
O=C(OCCCCN1C(=O)c2ccccc2C1=O)c1n[nH]c2ccccc12 | i | i | 32µM | i | i | i
Cc1nnc2n(-c3ccccc3)c(=O)c3c4c(sc3n12)COC(C(C)C)C4 (stereo not given) | i | i | i | i | i | i
O=C(CSc1nc2ccccc2c(=O)n1CCCO)Nc1ccc2c(c1)OCCO2 | i | nt | nt | i | ? | i
Cc1ccc(-n2c(C)n[nH]c2=S)cc1C | i | 11µM | ? | i | i | i
COc1cccc2cc(C(=O)N3CCCCCCC3)c(=O)oc12 | nt | nt | nt | i | ? | i
N#Cc1c(Cl)cccc1N1CCSCC1 | nt | nt | nt | nt | nt | i
O=C(N/N=C/c1ccc(N2CCOCC2)s1)c1ccc(O)cc1 | nt | nt | nt | nt | nt | i
CN(C)C(CNC(=O)CCc1nc2cc(Cl)ccc2n(Cc2ccccc2)c1=O)c1ccccc1 (stereo not given) | i | nt | nt | i | i | i
CO[C@@H]1CC[C@@]2(C)[C@@H](CC[C@@]3(C)[C@H]2CC=C2[C@H]4CC(C)(C)[C@H](O)[C@@H](OC(C)=O)[C@]4(CO)[C@H](O)C[C@]23C)[C@@]1(C)CO (tested in a mixture with another compound) | nt | i | i | nt | nt | nt
O=C(N/N=C/c1ccc[nH]1)c1ccccc1O | i | 1.26µM | 5.62µM | i | ? | i
O=C(CCN1CCOCC1)Nc1cc(C(=O)Nc2ccccc2F)ccc1N1CC2CC(C1)c1cccc(=O)n1C2 (stereo not given) | i | i | i | i | i | i
Cc1cccc(/C=N/NC(=O)c2ccccc2OCc2cccc(Br)c2)n1 | i | 15.8µM | ? | i | 16.4µM | i
N#C/C(=C\c1cccc(O)c1)C(=O)N1CCCCC1 | ? | i[1.91 µM] | i | i | ? | i
CC(C)(C)S(=O)(=O)c1cnc(-c2ccc(Cl)cc2)nc1N | i | i | i | i | ? | 2.8µM
O=C(CCC(=O)Nc1ccc(Cl)cc1Cl)N/N=C/c1ccc([N+](=O)[O-])o1 | i | ? | 15.8µM | -82.0 | ? | i
CCOc1ccc(C(=O)Cc2cc(OC)c(OC)cc2[N+](=O)[O-])cc1 | i | i | i | i | i | i
Cc1ccc(C(=O)N/N=C/c2ccc(-c3ccc(Br)cc3[N+](=O)[O-])o2)o1 | i | ? | ? | i | ? | i
Cc1ccc(OCCn2cc(/C=C(\C#N)C(=O)NCC3CCCO3)c3ccccc32)cc1C (stereo not given) | i | i | i | i | ? | i
O=C1Cn2c(nc3ccccc32)N1c1cccc(C(F)(F)F)c1 | i | i | i | i | i | i
Cc1ccc(NC(=O)C2CCCC2)c(Br)c1 | nt | nt | nt | i | nt | i
O=C(NC(=S)Nc1ccccc1Br)c1cccnc1 | nt | 10µM | 18µM | i | ? | i
CCOc1ccc(CNC(=S)N/N=C\c2ccc([N+](=O)[O-])cc2)cc1 | ? | 1.3µM | 2.8µM | i | i | i
c1ccc(CCNc2nc(-c3cccnc3)cs2)cc1 | ? | i | i[0.365 µM] | i | ? | 8.91µM
CCn1c(=O)c(C(=O)Nc2cc(OC)c(OC)c(OC)c2)nc2ccccc21 | nt | nt | nt | nt | nt | i
CCN(CC)C(=O)Oc1ccc(Cl)c2cccnc12 | i | i | ? | i | i | i
COc1ccccc1C(=O)NCCC(=O)Nc1nc2ccccc2[nH]1 | i | nt | nt | i | ? | i
